# PubChem BioAssay (EPA / NIEHS)
# Activity calls are given as the source filed them. The calls were made as follows: active = hit-call score of the fitted dose curve at least 0.9, where 1 is the maximum; inactive = score below 0.9.
# Read-out: Insulin Like Growth Factor 1 (IGF1), IGF1 (gene 3479)
# Assay: LTEA_HepaRG_IGF1: Life Technologies and Expression Analysis (LTEA) Assay for Insulin Like Growth Factor 1 (IGF1) using HepaRG (AID 2283506)
# Conditions: mRNA level, 48 h; actives raise or lower the signal
# Experimental: LTEA_HepaRG is a cell based, multiplexed-readout assay that uses HepaRG, a human liver cell line, with measurements taken at 48 hours after chemical dosing on a 96-well plate.LTEA_HepaRG_IGF1 is one of 102 assay component(s) measured in the LTEA HepaRG cell culture assay. It is a marker of Cell proliferation, survival, death.Data from the assay component LTEA_HepaRG_IGF1 was analyzed into 1 endpoint. This assay endpoint, LTEA_HepaRG_IGF1, was analyzed with bidirectional fitting relative to DMSO as the negative control and baseline of activity. Using a type of inducible reporter, measures of mRNA induction for gain or loss-of-signal activity can be used to understand regulation of transcription factor activity. To generalize the intended target to other relatable targets, this assay endpoint is annotated to the growth factor intended target family, where the subfamily is insulin-like.
# A total of 1060 chemcials from the ToxCast library were tested in eight-point concentration-response experiments. Cell culture and cytotoxicity assays were conducted at Thermo Fisher Scientific's Custom Services facility (Madison, WI). A single lot of human HepaRG cells (Thermo Fisher Scientific, Frederick, MD) was used for the cell culture experiments. 96-well format collagen type I coated plates of human HepaRG cells were prepared using established methods. Briefly, cryopreserved HepaRG cells were thawed, plated at a density of approximately 100,000 cells/well in HepaRG Thaw, Plate, and General Purpose media (HPRG770, Thermo Fisher Scientific), and incubated for 48 hours. 0.5% DMSO was selected as vehicle control to balance the requisite need of DMSO in HepaRG cultures to maintain differentiation (for example, baseline metabolism, proportions of hepatocytes vs. cholangiocytes), while enabling further hepatic receptor pathway activation (for example, PXR and CAR) in response to chemical exposure. 48 hours after plating, the culture medium was replaced with HepaRG Serum-Free Incudtion Media. Cells were exposed to each test chemical in duplicate and maintained in CO2 incubators for another 48 hours. Chemical plates were thawed to room temperature and 200x concentrations of treatment groups were prepared. 8-point conentration-reponse curves were made with the highest exposure at 100 uM, followed by half-log dilutions, all in 0.5% DMSO. Each test plate contained variouse controls, induction positive controls (1mM phenobarbital), cytotoxicity positive controls ([…] aflatoxin B1), vehicle controls (0.5% DMSO), and total lysis controls (0.5% DMSO). Cell morphology images were taken using an Essen IncuCyte FLR automated microscope, with six 96-well plates imaged in about 24 minutes. Images were captured and exported and JPEG files. Spent culture media was transfered to black-well plates for the LDH assay, and remaining media was sorted at -80 C for later use. Cells were treated with RLT buffer and frozen until shipped for gene expression analysis. Total RNA was isolated from the cell suspension in 75 uL of Buffer RLT (Qiagen, Germantown, MD 20874) by Quintiles/Expression Analysis (Durham, NC) using a custom isolation procedure. Total RNA from each plate well was transferred to a preamplification plate. Fluidigm's 96.96 Dynamic ArrayTM (Fluidigm, Amsterdam, the Netherlands) technology was used for gene expression analyses by quantitative reverse transcription polymerase chain reaction (qRT-PCR, performed by Quintiles/Expression Analysis, Durham, NC)89. Standard TaqManTM Assays (Applied Biosystems/ThermoFisher Scientific, Foster City, CA) were used to assess the expression of 93 genes selected based on their selectivity and sensitivity to important hepatic receptors known to be modulated by environmental chemicals; importance in human hepatocyte functionality; and hepatotoxicity. […]
SMILES,outcome,AC50
OCCN(CCO)CCO,inactive,–
Oc1cc(Cl)c(Cl)cc1Cl,inactive,–
CC(C)O.CC(C)O.OCCN(CCO)CCO.OCCN(CCO)CCO.[Ti],inactive,–
COc1ccccc1N,inactive,–
CC(C)(C)c1ccccc1O,inactive,–
O=C(O)C1(c2ccc3c(c2)OC[C@H](Cc2ccc(-c4ccccc4)cc2)[C@H]3O)CCCC1,–,15.8 µM (active)
N#Cc1cccnc1,inactive,–
Clc1cccc(Cl)c1Cl,inactive,–
Clc1cccc(Cl)c1,inactive,–
CN(C)C(=S)S,inactive,–
Cc1cc(C)cc(C)c1,inactive,–
CCCCCCCCCCCCc1cccc(S(=O)(=O)O)c1,inactive,–
Oc1c(Cl)cc(Cl)cc1Cl,inactive,–
O=C(N[C@H]1CN2CCC1CC2)c1ccc2c(c1)OCCO2,inactive,–
